Laboratory results from PubChem BioAssay (NCATS).
Records with an inconclusive call do not appear. Values without a mark were called inactive. Activity calls are given as the source filed them. Calls come from the whole dose curve; as a rule, active = well fitted cell-killing curve with a large enough effect; inconclusive = small, poorly fitted or top-dose-only effect, or effect the other way; inactive = no such curve, though single readings can be large or run the other way.

test: Quantitative High-Throughput drug screen in 47 multiple myeloma cell lines against the NCATS MIPE library collection: SKMM1_PLB cell viability assay (AID 1919863); conditions: SKMM1 myeloma viability, CellTiter-Glo ATP, 48 h; viability: hits give low values; note: nearly all actives have a fitted effect of over 35% in size; for viability: series mostly up to about 46 µM
Description: PI: Beverly A. Mock Ph.D.
Laboratory of Cancer Biology and Genetics,
Center for Cancer Research, National Cancer Institute,
National Institute of Health, Bethesda, Maryland
Drug resistance and disease progression are common in multiple myeloma (MM) patients, underscoring the need for new therapeutic combinations. […] We hypothesized that effective combinations would reduce MYC expression and enhance p16 activity. […] These preclinical data identify potentially useful drug combinations for evaluation in drug-resistant MM and reveal potential mechanisms of combined drug sensitivity.
Described herein is the primary MIPE qHTS used to cherrypick compounds. Validated compounds were then further tested for potential synergistic activiy.
[1] Peat TJ, Gaikwad SM, Dubois W, Gyabaah-Kessie N, Zhang S, Gorjifard S, Phyo Z, Andres M, Hughitt VK, Simpson RM, Miller MA, Girvin AT, Taylor A, Williams D, D'Antonio N, Zhang Y, Rajagopalan A, Flietner E, Wilson K, Zhang X, Shinn P, Klumpp-Thomas C, McKnight C, Itkin Z, Chen L, Kazandijian D, Zhang J, Michalowski AM, Simmons JK, Keats J, Thomas CJ, Mock BA. Drug combinations identified by high-throughput screening promote cell cycle transition and upregulate Smad pathways in myeloma. Cancer Lett. 2023 Aug 1;568:216284. doi: 10.1016/j.canlet.2023.216284. Epub 2023 Jun 24. PMID: 37356470; PMCID: PMC10408729.
SEQUENCE No. (e.g., 1, 2, 3, etc.); […] (e.g., Cells, Incubation, Reagent, etc.); VALUE and DESCRIPTION.
1; Cells; 5 uL; white, solid bottom 1536-well Greiner assay plate.
2; Compounds; 23 nL; Kalypsis pin tool (Wako USA) equipped with a 1536-well pin head to transfer to the assay plates.
3; Incubation; 48 hours; 37C incubation.
4; Reagent;5uL; CellTiter Glo (Promega).
5; Detector; 425V; Luminescence; Viewlux PerkinElmer.
NOTES (numbers refer to Sequence numbers above)
1. The cell-based screening methods employed in this study were like those previously published. Briefly, the corresponding myeloma cell lines were screened in 1,536-well plates with 500 cells, 5-uL per well for inhibition of cell viability (assessed by measuring ATP levels with CellTiterGlo).
2. NCATS MIPE 4.0 library of approved and investigational drugs were added using the Kalypsis pin tool. Wells treated with DMSO only for 100% viability and media only for 0% viability were used as controls.
3. The assay plates were covered and incubated for 48 hours in a 37C, 5% CO2 incubator with controlled humidity.
4. After 48 hours, CellTilter-GloTM luminescent substrate mix (Promega) reagent was added to the assay plate and plates we incubated for 5 min at room temperature.
5. Signal was measured as median relative luminescence units on a ViewLux (PerkinElmer) multiplate reader.
[1] Heske CM, Davis MI, Baumgart JT, Wilson K, Gormally MV, Chen L, Zhang X, Ceribelli M, Duveau DY, Guha R, Ferrer M, Arnaldez FI, Ji J, Tran HL, Zhang Y, Mendoza A, Helman LJ, Thomas CJ. Matrix Screen Identifies Synergistic Combination of PARP Inhibitors and Nicotinamide Phosphoribosyltransferase (NAMPT) Inhibitors in Ewing Sarcoma. Clin Cancer Res. 2017 Dec 1;23(23):7301-7311. doi: 10.1158/1078-0432.CCR-17-1121. Epub 2017 Sep 12. PMID: 28899971; PMCID: PMC6636827.
Potency is the fitted concentration of half-maximal effect.

Structure (SMILES) | Potency | viability [%]
O[C@@H](COc1cccc2ncccc12)CN1CCN(C2c3ccccc3[C@@H]3[C@H](c4ccccc42)C3(F)F)CC1 (stereo not given in full) | 23.5 µM (active) | 
CC[C@H](C)C(=O)O[C@H]1C[C@H](O)C=C2C=C[C@H](C)[C@H](CC[C@@H](O)C[C@@H](O)CC(=O)O)[C@H]21 |  | 102
CN1c2ccccc2C(=O)N2CCc3c([nH]c4ccccc34)C21 (stereo not given) |  | 100
Cc1c(C(=O)Nc2ccc(N3C[C@@H](C)O[C@@H](C)C3)nc2)cccc1-c1ccc(OC(F)(F)F)cc1 | 26.4 µM (active) | 
CC1=C(C(=O)Nc2cc3cn[nH]c3cc2F)C(c2ccc(C(F)(F)F)cc2)CC(=O)N1 (stereo not given) |  | 160
COc1cc(CNC(=O)CCCCC=CC(C)C)ccc1O |  | 120
COc1cc(Cl)cn2c(-c3cccc(NC4CNC4)n3)cnc12 | 9.35 µM (active) | 
CCC(=O)NCC[C@@H]1CCc2ccc3c(c21)CCO3 |  | 137
COc1c(C)c2c(c(O)c1CC=C(C)CCC(=O)O)C(=O)OC2 | 5.26 µM (active) | 
Cc1cccc(-c2[nH]c(C(C)(C)C)nc2-c2ccc3c(c2)OCO3)n1 | 20.9 µM (active) | 
O=C(c1ccc(C(=O)N2CCC(N3CCCC3)CC2)c(Nc2ccccc2)c1)N1CCC(N2CCCC2)CC1 | 6.62 µM (active) | 
COc1ccc(CCN(C)CCCOc2ccc(S(=O)(=O)c3[nH]c4ccccc4c3C(C)C)cc2)cc1OC |  | 110
CN(C)CCOc1ccc(-c2nc(-c3ccc4c(c3)CCC4=NO)c(-c3ccncc3)[nH]2)cc1 | 20.9 µM (active) | 
N#Cc1ccc(Oc2ccc3c(c2)COB3O)cc1 |  | 113
CSc1cccc(Nc2ncc3cc(-c4c(Cl)cccc4Cl)c(=O)n(C)c3n2)c1 | 1.87 µM (active) | 
Oc1cc(O)cc(C=Cc2ccc(O)c(O)c2)c1 | 23.5 µM (active) | 
CNC(=O)c1cc(Oc2ccc(NC(=O)Nc3ccc(Cl)c(C(F)(F)F)c3)c(F)c2)ccn1 | 20.9 µM (active) | 
C[C@@]1(C(=O)Nc2ccc(F)nc2)CCCN1c1nc(Nc2cc(C3CC3)[nH]n2)c2cccn2n1 | 1.48 µM (active) | 
CC1(C)OC2CC3C4CC(F)C5=CC(=O)C=CC5(C)C4C(O)CC3(C)[C@]2(C(=O)CO)O1 (stereo not given in full) |  | 131
Cc1cn([C@@H]2C[C@@H](O)[C@H](CO)O2)c(=O)[nH]c1=O |  | 137

Structure (SMILES) | Potency | viability [%]
Cn1c(=O)c(-c2c(Cl)cccc2Cl)cc2cnc(Nc3cccc(C(=O)O)c3)nc21 | 2.09 µM (active) | 
COc1ccc(-c2cc3nccn3c(Nc3ncccc3C(N)=O)n2)cc1OC |  | 103
CCc1cccc(CC)c1NC(=O)N1Cc2[nH]nc(NC(=O)c3ccc(N4CCN(C)CC4)cc3)c2C1 | 2.64 µM (active) | 
CCC(=O)N1CCN(c2ccc(-n3c(=O)ccc4cnc5ccc(-c6cnc7ccccc7c6)cc5c43)cc2C(F)(F)F)CC1 | 0.0148 µM (active) | 
CN(C(Cc1ccc(OS(=O)(=O)c2cccc3cnccc23)cc1)C(=O)N1CCN(c2ccccc2)CC1)S(=O)(=O)c1cccc2cnccc12 (stereo not given) | 9.35 µM (active) | 
Clc1ccc(COC(Cn2ccnc2)c2ccc(Cl)cc2Cl)c(Cl)c1 (stereo not given) | 20.9 µM (active) | 
CS(=O)(=O)c1ccc(C2=C(c3ccccc3)C(=O)OC2)cc1 |  | 152
Fc1ccc(CNc2ncnc3ccc(F)cc23)cc1 |  | 104
CCC(C)SSc1ncc[nH]1 (stereo not given) | 11.8 µM (active) | 
O=S(=O)(O)c1ccc2cc(N=Nc3cc(S(=O)(=O)O)c4cccnc4c3O)ccc2c1 | 18.7 µM (active) | 
CC[C@H](C)n1cc(C)c2c(C(=O)NCc3c(C)cc(C)[nH]c3=O)cc(-c3ccc(N4CCNCC4)nc3)cc21 | 20.9 µM (active) | 
COc1nccc(-c2c(-c3ccc(F)cc3)ncn2C2CCC(O)CC2)n1 (stereo not given) | 0.0296 µM (active) | 
CC(C)C[C@@H](C(=O)N[C@H](C(=O)OC1CCCC1)c1ccccc1)[C@H](O)C(=O)NO | 20.9 µM (active) | 
C[C@@H](O)[C@H]1C(=O)N2C(C(=O)OCOC(=O)C(C)(C)C)=C(SC3CN(C4=NCCS4)C3)[C@H](C)[C@H]12 |  | 111
CN(C)CCCNC(=O)c1ccc(-c2cc(O)c3ncccc3c2)cc1 | 14.8 µM (active) | 
Nc1ccn([C@@H]2O[C@H](CO)[C@@H](O)[C@H]2O)c(=O)n1 |  | 113
O=C(Nc1ccc(OC(F)(F)F)cc1)c1sccc1NCc1ccnc2ccccc12 | 18.7 µM (active) | 
Cc1[nH]c(C=C2C(=O)Nc3ccc(S(=O)(=O)N(C)c4cccc(Cl)c4)cc32)c(C)c1C(=O)N1CCN(C)CC1 | 20.9 µM (active) | 
C[C@H](CCC(=O)O)[C@H]1CC[C@H]2[C@H]3[C@@H](CC[C@]12C)[C@@]1(C)CC[C@@H](O)C[C@H]1C[C@@H]3O |  | 120
CCCCC(F)(F)[C@@]1(O)CC[C@H]2[C@H](CC(=O)[C@@H]2CCCCCCC(=O)O)O1 |  | 97.7
